# Data reported in PubChem BioAssay (Tox21).
# Inconclusive results are not listed. Entries that show only a call come without a potency. Active and inactive are the calls of the source. Unless noted, calls come from the whole dose curve; as a rule, active = well fitted curve in the direction sought with a large enough effect; inconclusive = small, poorly fitted or top-dose-only effect, or another doubt; inactive = no such curve, though single readings can be large; an effect the other way counts as inactive or inconclusive.
# Legend:
# [1] = qHTS assay to identify small molecule phospholipidosis (PLD) inducers (AID 1259344)
# Method in brief: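 HepG2 cells on collagen I, attached 4 h at 37 C, were co-treated with compound and LipidTOX Red dye for 24 h at 37 C, then fixed with paraformaldehyde plus Hoechst 33342 and imaged by high-content microscopy for phospholipid accumulation.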
# [2] = qHTS assay to identify small molecule agonists of the sonic hedgehog signaling (Shh) pathway - cell viability counter screen (AID 1259366; active = well fitted curve in the direction sought with a large enough effect in the repeat runs; an effect the other way counts as inactive or inconclusive; note: potency is the fitted concentration of half-maximal effect; nearly all actives have a fitted effect of over 50% in size)
# Method in brief: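 Cytotoxicity counter screen: CellTiter-Fluor reagent added after 23 h compound exposure, then 1 h at 37C and fluorescence read. Cells were 3T3 Gli1-Luc, seeded 2,000 per well and dosed 4 h post-plating.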
# [3] = qHTS assay to identify small molecule antagonists of the sonic hedgehog signaling (Shh) pathway - cell viability counter screen (AID 1259367; active = well fitted curve in the direction sought with a large enough effect in the repeat runs; an effect the other way counts as inactive or inconclusive; note: potency is the fitted concentration of half-maximal effect; nearly all actives have a fitted effect of over 55% in size)
# Method in brief: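 NIH/3T3-derived Gli1-Luc reporter cells (2,000 per well) rested 4 hr at 37 C, then received DMSO compounds plus conditioned medium. After 23 hr of treatment, CellTiter-Fluor was added for 1 hr at 37C and fluorescence read.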
# [4] = qHTS assay to identify small molecule antagonists of the sonic hedgehog signaling (Shh) pathway (AID 1259369; calls by dose curve; note: nearly all actives have a fitted effect of over 45% in size; note: potency is the fitted concentration of half-maximal effect)
# Method in brief: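 For antagonist detection, the reporter line received test compounds together with conditioned medium, incubated 24hr at 37 C, 5% CO2, then luminescence was recorded following 30min room-temperature luciferase reagent incubation.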
smiles,measurement,setting,value
CCCCCCCCCCCCCCCC[n+]1ccccc1,Potency,[1],inactive
O=C[C@H](O)[C@@H](O)[C@@H](O)[C@H](O)CO,Potency,[1],inactive
N#Cc1c(N(CC(=O)O)CC(=O)O)sc(C(=O)O)c1CC(=O)O,Potency,[1],inactive
CN(C)CCC(O)(c1ccccc1)c1ccccc1Cl (stereo unspecified),Potency,[1],inactive
O=C(O)[C@@H]1C[C@H](CP(=O)(O)O)CCN1,Potency,[1],inactive
CC(C)Cc1ccc([C@H](C)C(=O)O)cc1,Potency,[1],inactive
CCOc1ccc(NC(=S)Nc2ccc(OCC)cc2)cc1,Potency,[1],inactive
FC(F)(F)COCC(F)(F)F,Potency,[1],inactive
O=P(O)(O)CP(=O)(O)O,Potency,[1],inactive
C=CC(N)CCC(=O)O (stereo unspecified),Potency,[1],inactive
CCCC(CCC)C(=O)OC1C[C@H]2CC[C@@H](C1)[N+]2(C)C (stereo partly specified),Potency,[1],inactive
C=CCN1C(=O)C(CC(C)C)NC1=S (stereo unspecified),Potency,[1],inactive
CCCCCCCCCCCC[n+]1ccc2ccccc2c1,Potency,[1],inactive
O=C1c2ccccc2CN2C(=O)c3ccccc3CN12,Potency,[1],inactive
O=S(=O)(O)O,Potency,[1],inactive
C/C(=C(/CCO)SSCC1CCCO1)N(C=O)Cc1cnc(C)nc1N (stereo unspecified),Potency,[1],inactive
COC(=O)[C@H]1[C@H]2C[C@H]3c4[nH]c5ccccc5c4CCN3C[C@H]2CC[C@@H]1O,Potency,[1],inactive
CC1(C)S[C@@H]2[C@H](N3C(=O)C(c4ccccc4)NC3(C)C)C(=O)N2[C@H]1C(=O)O (stereo partly specified),Potency,[1],inactive
CCC(=O)OC(OP(=O)(CCCCc1ccccc1)CC(=O)N1C[C@H](C2CCCCC2)C[C@H]1C(=O)O)C(C)C (stereo partly specified),Potency,[1],inactive
O=P(O)(O)OP(=O)(O)OP(=O)(O)O,Potency,[1],inactive
O=C(O)COc1ccccc1/C=N/NC(=O)c1ccncc1,Potency,[1],inactive
O=C(O)c1ccccn1,Potency,[1],inactive
CC[N+](CC)(CC)CCC(O)(c1ccccc1)C1CCCCC1 (stereo unspecified),Potency,[1],inactive
N=C(N)c1ccc(/C=C/c2ccc(C(=N)N)cc2O)cc1,Potency,[1],inactive
CCCCCCCCCCCCOS(=O)(=O)O,Potency,[1],inactive
C/C(=C\C(=O)OCCCCCCCCC(=O)O)C[C@@H]1OC[C@H](C[C@@H]2O[C@H]2[C@@H](C)[C@H](C)O)[C@@H](O)[C@H]1O,Potency,[1],inactive
NC(N)=NCC1COC2(CCCCC2)O1 (stereo unspecified),Potency,[1],inactive
CC(=O)N[C@@H](C=O)[C@H](O)[C@H](O)[C@@H](O)CO,Potency,[1],inactive
COc1ccc(/C=N/NC(=O)c2ccncc2)c(C(=O)O)c1OC,Potency,[1],inactive
CCCCCCCCCCCCCCCCCCOCC(COP(=O)([O-])OCC[N+](C)(C)C)OC (stereo unspecified),Potency,[1],inactive
NC(=O)[C@@H]1C[C@]2(NC(=O)NC2=O)c2cc(F)ccc2O1,Potency,[1],inactive
CCOc1cc(CC(=O)N[C@@H](CC(C)C)c2ccccc2N2CCCCC2)ccc1C(=O)O,Potency,[1],inactive
O=C(CCCN1CCN2CCCC2C1)c1ccc(F)cc1 (stereo unspecified),Potency,[1],inactive
COC(=O)C[C@](O)(CCCC(C)(C)O)C(=O)O[C@@H]1C(OC)=CC23CCCN2CCc2cc4c(cc2[C@H]13)OCO4 (stereo partly specified),Potency,[1],inactive
Nc1nc(/C(=C/CC(=O)O)C(=O)N[C@@H]2C(=O)N3C(C(=O)O)=CCS[C@H]23)cs1,Potency,[1],inactive
Cc1c(N)nc([C@H](CC(N)=O)NC[C@H](N)C(N)=O)nc1C(=O)N[C@H](C(=O)N[C@H](C)[C@@H](O)[C@H](C)C(=O)N[C@H](C(=O)NCCc1nc(-c2nc(C(=O)NCCCCN=C(N)N)cs2)cs1)[C@@H](C)O)[C@@H](O[C@@H]1O[C@@H](CO)[C@@H](O)[C@H](O)[C@@H]1O[C@H]1O[C@H](CO)[C@@H](O)[C@H](OC(N)=O)[C@@H]1O)c1cnc[nH]1,Potency,[1],inactive
CS(=O)(=O)c1ccc([C@@H](CC2CCCC2)C(=O)Nc2cnccn2)cc1Cl,Potency,[2],21.7 µM (active)
Nc1ccc(N)c([N+](=O)[O-])c1,Potency,[2],27.3 µM (active)
same,Potency,[3],21.7 µM (active)
same,Potency,[4],8.63 µM (active)
O=C1Cc2ccccc2C1,Potency,[4],inactive
